PubChem BioAssay (NCI)
The panel holds about 79,000 compounds, 15% with a hit somewhere; the sample as a whole holds those more often. Cut-off read from the data, not from the text of the source: active = growth inhibition above about 70%; inactive = the rest.

What was measured:
[1] = NCI Yeast Anticancer Drug Screen. Data for the rad50 strain (AID 155);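 note: 0% = growth of vehicle-only cultures of the same strain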; conditions: S. cerevisiae rad50 strain growth inhibition; at 50.0 µM; hits give high values
Method in brief: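 Inhibition values express reduced yeast growth in compound-treated cultures relative to vehicle-treated controls.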

[2] = NCI Yeast Anticancer Drug Screen. Data for the mec2-1 strain (AID 157); conditions: S. cerevisiae mec2-1 strain, at 50.0 µM, hits give high values
Method in brief: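 Each compound was tested on mec2-1 yeast, a strain altered in DNA damage repair or cell cycle control. Growth inhibition is reported relative to vehicle.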

[3] = NCI Yeast Anticancer Drug Screen. Data for the mlh1 rad18 strain (AID 175); conditions: S. cerevisiae mlh1 rad18 strain growth inhibition; at 50.0 µM; hits give high values
Method in brief: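 Inhibition values reflect reduced growth of mutant yeast versus vehicle-treated controls following compound exposure; the mutations affect DNA damage repair.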

Measured: growth inhibition

COc1cccc(N2C(=O)CSC2=S)c1
inactive: [1] 32.7% | [2] 7.95% | [3] 46.8%

COc1cc(C(=O)N/N=C/c2ccc(N(C)C)cc2)cc(OC)c1OC
inactive: [1] -32.2% | [2] -45.2% | [3] -20.8%

Cc1ccc(N2C(=O)CC(Sc3ccccc3N)C2=O)cc1Cl (stereo not given)
inactive: [1] -15.5% | [2] -35.6% | [3] -11.9%

Oc1cc(Br)ccc1C=Nc1ccc(N2CCCCC2)cc1
inactive: [1] 25.4% | [2] 10.5% | [3] 17.8%

COc1ccc(COC(=O)N=[N+]=[N-])cc1
inactive: [1] 19.1% | [2] 3.85% | [3] 13.4%

COC(=O)C/C(=C/C=C1/C(=O)ON=C1C)c1c(C)[nH]oc1=O
inactive: [1] -10.9% | [2] -29.9% | [3] -16.9%

Cc1ccccc1CC1c2[nH]c3ccccc3c2CCN1C (stereo not given)
inactive: [1] -9.95% | [2] -50.5% | [3] -22.4%

O=C(Cc1cccc2ccccc12)N/N=C/c1ccc2c(c1)CCC2
inactive: [1] 14.9% | [2] -13.2% | [3] -8.45%

Nc1ccc2[nH]c(-c3ccccc3)cc(=O)c2c1
inactive: [1] -38% | [2] -33.8% | [3] -15.9%

S=c1[nH]nc(NC2CCCCC2)s1
inactive: [1] -4.4% | [2] -12% | [3] -7.1%
